Source: PubChem BioAssay
SKKanGAS inh: S. pyogenes SKKanGAS growth inhibitors in kanamycin, primary screen, streptokinase expression inhibitor project, SKKanGAS strain, BacTiter-Glo luminescence | 6 h | inhibition, % at 7.5 µM | actives 1.3% (n = 300,000);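 active = mean replicate score, as percent of positive control median, at least 50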;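 note: strain carries kanamycin resistance gene driven by streptokinase promoter and grows in 40 µg/ml kanamycin; loss of luminescence reflects streptokinase promoter inhibition or plain growth inhibition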
tim23-1 inh: growth inhibitors of tim23-1 mutant yeast, primary screen, luminescence, uHTS; inhibition, % at 20 µM; S. cerevisiae tim23-1 growth, BacTiter-Glo luminescence, 24 h; actives 1.3% (n = 330,000);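 active = growth inhibition of the mutant yeast at or above 50%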;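 note: temperature-sensitive mutant grown at 25 °C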
TIM10 inh: growth inhibitors of isogenic TIM10 control yeast, primary screen, counter-screen for tim10-1 yeast inhibitor project, luminescence, uHTS | S. cerevisiae TIM10 strain growth, BacTiter-Glo luminescence, 24 h | inhibition, % at 10 µM | actives 1.4% (n = 330,000) | AID 463195, 2010;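 active = inhibition of 40% or more at the single tested concentration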;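 note: wild-type TIM10 isogenic control strain grown at permissive 25 °C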
tim10-1 inh: growth inhibitors of tim10-1 mutant yeast, primary screen, luminescence, uHTS. inhibition, % at 20 µM. actives 2.2% (n = 330,000). S. cerevisiae tim10-1 ts strain growth, BacTiter-Glo, 24 h;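 active = inhibition of at least 40%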;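 note: mutant grown at 25 °C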
PfHsp90 set2: growth inhibition of PfHsp90-expressing yeast, primary screen, antimalarial PfHsp90 inhibitor project, S. cerevisiae, BacTiter-Glo luminescence, single point, set 2 | inhibition, % at 9.4 µM | actives 0.32% (n = 310,000) | BacTiter-Glo ATP, 48 h; yeast lacking PDR1 and PDR3 efflux regulators;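 active = every replicate shows inhibition above about 80%, whatever the replicate mean, limit read from the data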
EBI2 block: EBI2 receptor antagonists, beta-arrestin recruitment, primary screen, cell-based, luminescence, 7a,25-OHC stimulation, uHTS; 7a,25-OHC stimulated; inhibition, % at 5 µM; actives 0.81% (n = 360,000); in the data active = inhibition above about 38%;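 note: enzyme fragment complementation signal reports receptor beta-arrestin coupling in cells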
Target sequence (P32249 whole entry, looked up, the tested form may be a part): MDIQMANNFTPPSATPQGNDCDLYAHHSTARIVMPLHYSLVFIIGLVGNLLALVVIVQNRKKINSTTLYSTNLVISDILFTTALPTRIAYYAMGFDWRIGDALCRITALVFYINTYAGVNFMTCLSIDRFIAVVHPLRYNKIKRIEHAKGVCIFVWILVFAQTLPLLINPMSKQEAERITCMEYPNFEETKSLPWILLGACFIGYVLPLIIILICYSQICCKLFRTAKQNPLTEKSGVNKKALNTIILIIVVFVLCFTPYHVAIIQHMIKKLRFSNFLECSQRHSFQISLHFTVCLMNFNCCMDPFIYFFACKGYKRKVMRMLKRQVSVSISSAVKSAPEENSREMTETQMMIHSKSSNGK
tim10-1 conf: growth inhibitors of tim10-1 mutant yeast, confirmation, single concentration, luminescence, S. cerevisiae | inhibition, % at 20 µM | actives 56% (n = 7,400) | AID 463213, 2010 | shares compounds with tim10-1 inh | S. cerevisiae tim10-1 ts strain growth, BacTiter-Glo, 24 h;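 active = inhibition of yeast growth at or above a set limit in either of two repeat tests at 20 µM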;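 note: tim10-1 mutant grown at permissive 25 °C to find synthetic lethal compounds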
tim10 confirm: growth inhibitors of wild-type TIM10 yeast, confirmation, counter-screen for tim10-1 synthetic lethality project, single concentration, luminescence, S. cerevisiae; S. cerevisiae tim10 strain growth, BacTiter-Glo luminescence, 24 h; actives 63% (n = 4,600); inhibition, % at 10 µM; AID 463215, 2010; shares compounds with TIM10 inh;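 active = inhibition of yeast growth at or above a set limit in either of two replicates at 10 µM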; note: this counterscreen used the strain with wild-type TIM10
Large screens that a line does not name were inactive (follow-up assays come after a bar, where shown). Shown are actives, neighbours in structure and some others; about 4.7% of the full set was active somewhere.

CN(C)C(=O)C[n+]1cccc(/C=N/O)c1	none
COCCCNC(=O)CCCn1c(=O)c2ccccc2n(CC(=O)Nc2c(C)cc(C)cc2C)c1=O	none
O=[N+]([O-])c1ccc(S(=O)(=O)c2ccccc2)nc1	TIM10 inh 60.1, tim10-1 inh 63.6 | tim10-1 conf 57.8 | tim10 confirm 52.1
Cc1n[nH]c(=S)n(NC(=O)/C=C/C(=O)Nn2c(=S)[nH]nc(C)c2=O)c1=O	none (no result: tim23-1 inh, TIM10 inh, tim10-1 inh)
CCOC(=O)C1=C(C)Nc2nc(=S)[nH]n2C1c1ccc(Cl)cc1 (configuration not stated)	TIM10 inh 48, tim10-1 inh 55 | tim10-1 conf 44 | tim10 confirm inactive
Cc1cc(-c2nnc(-c3ccccc3)c(-c3ccccc3)n2)c(C)o1	TIM10 inh 52.0, tim10-1 inh 48.0 | tim10-1 conf 46.5 | tim10 confirm inactive
COc1cccc(-c2nn3c(-c4ccco4)nnc3s2)c1	TIM10 inh 47, tim10-1 inh 52 | tim10-1 conf 55 | tim10 confirm inactive
CSc1ccc(S(=O)(=O)NCc2ccc(Cl)cc2Cl)cc1	TIM10 inh 46, tim10-1 inh 47 | tim10-1 conf 39 | tim10 confirm 39
Cc1coc2c1C(=O)C(=O)c1c-2ccc2c1CCCC2(C)C	TIM10 inh 43.6, tim10-1 inh 47.7 | tim10-1 conf 37.6 | tim10 confirm 36.5
CCOC(=O)C1CCCN(C(=O)c2sc3nc(-c4ccccc4)cn3c2C)C1 (configuration not stated)	none
S=C1Nc2ccccc2CS1	none (no result: SKKanGAS inh, tim23-1 inh, TIM10 inh, tim10-1 inh, PfHsp90 set2)
O=C1NC(=O)C(=C2CCOC2=O)N1	none (no result: SKKanGAS inh, tim23-1 inh, TIM10 inh, tim10-1 inh, PfHsp90 set2)
C=CCOC(=O)C1=C(C)NC(C)=C(C(=O)OCC=C)C1c1cn(-c2ccccc2)nc1-c1ccco1	none
CC(C)c1cc(C(=O)NCc2ccc(F)cc2)c(N)s1	none (no result: SKKanGAS inh, tim23-1 inh, TIM10 inh, tim10-1 inh, PfHsp90 set2)
CC(C)NC(=O)Nc1ccc(Br)cc1Cl	none
O=C(c1cc(-c2ccco2)on1)N1CCN(C(c2ccccc2)c2ccccc2)CC1	TIM10 inh 67, tim10-1 inh 62, EBI2 block 91 | tim10-1 conf 62 | tim10 confirm 58
Cc1nc(C(F)(F)F)ccc1C(=O)N1CCC1(C)C(=O)NS(C)(=O)=O (configuration not stated)	none (no result: SKKanGAS inh, tim23-1 inh, TIM10 inh, tim10-1 inh, PfHsp90 set2)
Cc1ccc(C(=O)O/N=C(\N)Cc2cccc3ccccc23)cc1	TIM10 inh 42, tim10-1 inh 49 | tim10-1 conf 52 | tim10 confirm 73
O=C(c1cc(-c2ccc3c(c2)OCO3)on1)N1CCN(c2ccccc2)CC1	TIM10 inh 44, tim10-1 inh 41 (no result: PfHsp90 set2) | tim10-1 conf 31 | tim10 confirm 41
O=[N+]([O-])c1ccc(-[n+]2ccc3ccccc3c2)c([N+](=O)[O-])c1	TIM10 inh 50, tim10-1 inh 58 | tim10-1 conf 52 | tim10 confirm 52
COc1ccc(S(=O)(=O)/N=C2\C=C(Nc3ccc(O)cc3)C(=O)c3ccccc32)cc1	SKKanGAS inh 103.3, TIM10 inh 52.2, tim10-1 inh 66.8 | tim10-1 conf 62.0 | tim10 confirm 81.3
Cc1[nH]c(=O)c(C(=O)/C=C/c2ccccc2F)c2c1CCCC2	TIM10 inh 44.0, tim10-1 inh 47.0 | tim10-1 conf 52.5 | tim10 confirm 38.5
CCOc1cc(-c2noc(N)c2C#N)cc(OCC)c1OCC	TIM10 inh 67, tim10-1 inh 68 | tim10-1 conf 61 | tim10 confirm 58
Cc1c(C(=O)O)oc2c1ccc1ccccc12	none
OC1CCCCC1	none (no result: SKKanGAS inh)
